Only some compounds are listed: those with a hit (about 15% of all), similar ones and a draw of the others.
Sm TGR inh = inhibitors of Schistosoma mansoni thioredoxin glutathione reductase; Q962Y6; purified TGR, DTNB reduction, TNB absorbance 405 nm; Potency, µM (doses to about 114 µM), inactives show top-dose activity change, negative = inhibition, hits mostly inhibitors; actives 3% (n = 360,000); note: potency is the fitted concentration of half-maximal effect; % is set by controls: 0 for no effect and ±100 for the full control effect; nearly all actives have a fitted effect of over 60% in size
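TGR 20 nM + NADPH 100 uM (dispensed conc.), cpd preinc 15 min RT; start with NADPH (500 uM addition) then DTNB (15 mM addition). Kinetic TNB absorbance, 405 nm filter. Four-parameter Hill fit across titration.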
Pf growth 48h = P. falciparum growth inhibition at 48 hours (one generation); AID 504832; P. falciparum luciferase growth in erythrocytes, 48 h; actives 5.9% (n = 310,000); Potency, µM (highest dose often 28.7 µM), for the others: at the highest dose activity change, negative = inhibition, hits mostly inhibitors; note: potency is the fitted concentration of half-maximal effect; % is set by controls: 0 for no effect and ±100 for the full control effect
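Here the parasites carry a stable luciferase gene and grow inside erythrocytes in Albumax-based RPMI medium with compound for one erythrocytic cycle. Activity is scored as loss of luminescent signal.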
HCMV antiviral = human cytomegalovirus inhibition. HFF cells, HCMV-luciferase reporter, 72 h; hits give low values. activity change, negative = inhibition, % at 57.5 µM. actives 4.5% (n = 410,000); in the data active = activity change below about -60%; inconclusive = no clear call, values can overlap the other calls; inactive = above about -39%; note: % is set by controls: 0 for no effect and ±100 for the full control effect
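Steps: HFFs plated, 16 h 37C; compounds added; HCMV-luciferase added to MOI 1 PFU/cell; 72 h 37C; OneGlo reagent, 5 min room temperature; luminescence read, normalized to controls.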
Pf growth 96h = P. falciparum growth inhibition at 96 hour, primary screen for plastid delayed-death inhibitors | P. falciparum luciferase reporter growth, 96 h | Potency, µM (series often up to 28.7 µM), for inactives: top-dose activity change, negative = inhibition, hits mostly inhibitors | actives 6.9% (n = 320,000) | AID 504834; note: potency is the fitted concentration of half-maximal effect; % is set by controls: 0 for no effect and ±100 for the full control effect
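Plates of compound plus infected erythrocytes (2% hematocrit, 0.05% parasitemia final) incubate 96 hours, 37 C, 5% CO2. Detection reagent added; reduced luminescence from the parasites' luciferase reporter flags inhibition.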
HCV inhibitor = blocks hepatitis C virus; actives 3.4% (n = 340,000); AID 651820; Huh7.5.1 HCVcc-Cre infection, luciferase reporter, 44 h; Potency, µM (titrated, usually from 41.8 µM), inactives show at the top dose activity change, negative = inhibition, actives largely listed as inhibitors; note: potency is the fitted concentration of half-maximal effect; % is set by controls: 0 for no effect and ±100 for the full control effect
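Reporter virus HCVcc-Cre (~0.5 moi) infects cells exposed to compound; seeding density 1,000 cells/well with 4 h settling beforehand. Luminescence, 15 sec read, taken 44 h post-infection following a 15 min RT substrate incubation.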
SARS PLP yeast = blocks SARS-CoV papain-like protease in a yeast assay | AID 485353 | S. cerevisiae expressing SARS-CoV PLpro, growth rescue | actives 0.19% (n = 330,000) | Potency, µM (doses to about 32.9 µM), for inactives: at the highest dose activity, positive = growth rescue, usual class: activators; calls by dose curve; note: potency is the fitted concentration of half-maximal effect; 0% is about no effect; nearly all actives have a fitted effect of over 55% in size
The depositor's hits bear a star; ? = inconclusive; . = no result shown; ! = not active in a repeat; [ ] = remark or other dose. Unless noted, calls come from the whole dose curve; as a rule, active = well fitted curve in the direction sought with a large enough effect; inconclusive = small, poorly fitted or top-dose-only effect, or another doubt; inactive = no such curve, though single readings can be large; an effect the other way counts as inactive or inconclusive.

SMILES | Sm TGR inh | Pf growth 48h | HCMV antiviral | Pf growth 96h | HCV inhibitor | SARS PLP yeast
N#CC1=C(N)N2C(=C(C#N)C13CCN(Cc1ccccc1)CC3)Nc1ccccc12 | -17% | ? | -3 | 14% | -6% | -2%
COC(=O)COc1ccc(S(=O)(=O)N2CCCCC2)cc1[N+](=O)[O-] | -8% | 4% | -22 | -2% | 1% | -1%
CCn1nc(NC(=O)C2CCCO2)c2cc3cc(C)ccc3nc21 (centres undefined) | 6% | 57% | 109 | 9% | -2% | -2%
O=C(CN1CCN(S(=O)(=O)c2ccccc2)CC1)Nc1ccc([N+](=O)[O-])cc1 | -4% | ? | -69* | ? | ? | 30%
Cn1ccnc1Sc1nc(Nc2cccc(Cl)c2)nc(N2CCOCC2)n1 | 1% | 8.3µM* | 43 | . | 8% | 1%
CC(C)OCCCn1c(=O)c2ccccc2n2c(CCC(=O)NCc3ccccn3)nnc12 | 3% | -11% | -2 | ? | 5% | -3%
COc1cc(CN(C(=S)NCC(=O)NC2CCCC2)C2CCCC2)cc(OC)c1OC | -3% | ? | -30 | ? | 0% | 12%
CN(C)S(=O)(=O)Oc1cccc(C(=O)Nc2ccc(Cl)cc2)c1 | 19% | 279% | -29 | 471% | 10µM* | -4%
Cc1nc2c(ccc3nc(NC(=O)c4ccc5c(c4)OCCO5)sc32)s1 | -30% | 81% | -82* | ? | ? | -8%
Cc1c(Cl)c([N+](=O)[O-])nn1Cc1ccc(C(=O)N/N=C\c2cccc(Br)c2)o1 | 35% | 9.3µM* | 52 | ? | ? | 1%
CN(C(=O)CC(NC(=O)c1ccccc1Cl)c1ccccc1)c1ccccc1 (centres undefined) | 1% | ? | 21 | -29% | . | 1%
COc1cc(S(=O)(=O)N2CCOCC2)ccc1NC(=O)COC(=O)CC12CC3CC(CC(C3)C1)C2 | 2% | . | ? | 8.3µM* | ? | -7%
COc1ccc(CC(=O)Nc2ccc(F)c(F)c2F)cc1S(=O)(=O)N1CCOCC1 | 1% | 12µM* | 53 | ? | -1% | 0%
CCc1nc(N2CCN(C(C)=O)CC2)c(C#N)c2c1COC(C)(C)C2 | 3% | -21% | -8 | ? | -3% | 0%
COc1ccc(NC(=O)COc2ccc(S(=O)(=O)NC3CCCCC3)cc2)c(OC)c1 | 4% | . | -6 | . | . | .
CCN(C(=O)Cn1c(=O)n2nc(CCn3nc(C)cc3C)nc2c2ccccc21)c1cccc(C)c1 | 10% | 31% | 16 | 2.6µM* | . | 2%
CC(C)CN(Cc1cc(=O)oc2cc3c(cc12)CCCC3)CC(C)C | -2% | 1.3µM* | -37 | ? | 10% | -1%
CN(C[C@H](Cc1ccccc1)N(C[C@H](Cc1ccccc1)N(CCc1cc(C(F)(F)F)cc(C(F)(F)F)c1)N=O)N=O)N=O | -14% | ? | 20 | 4.1µM* | 13% | -1%
CNc1ccccc1C(C)(C)c1cc(-c2ccc(F)cc2)no1 | -15% | ? | -85* | 8.3µM* | 4µM* | -14%
O=C1NC2(CCCCC2)C(=O)N1/N=C/c1ccccc1Br | 1% | 3.3µM* | -27 | 23% | 0% | 3%
C/C(=C\COc1cc(=O)[nH]c2ccccc12)CCC(O)C(C)(C)O (centres undefined) | -11% | 2% | 32 | 3% | 0.32µM* | 1%
Cc1ccc(Cl)cc1N1CCN(C(=O)CCS(=O)(=O)c2cccc3nonc23)CC1 | ? | ? | ? | 12µM* | -12% | -17%
O=C(Cc1ccccc1)Nc1cccc(C(=O)O)c1O | -1% | 20% | -34 | -4% | 17% | 1%
C[C@]12c3[nH]c4ccc(Cl)cc4c3CCN1C(=O)[C@@H](CC(=O)NCCCn1ccnc1)C[C@@H]2C(=O)N1CCCCC1 | . | . | -15 | . | ? | 14%
O=S(=O)(Nc1ccccc1)C1CCCCC1 | . | . | -25 | . | -2% | .
SMILES | Sm TGR inh | Pf growth 48h | HCMV antiviral | Pf growth 96h | HCV inhibitor | SARS PLP yeast
C=CCc1cc(/C=N/n2cnnc2)cc(OCC)c1O | -24% | ? | 3 | 8.3µM* | ? | 2%
COc1cccc(CN2CCN(Cc3ccco3)CC2)c1 | 14% | 26% | 98 | -10% | 17% | 0%
CCC1(C)Cc2c(C#N)c(SC)nc(N3CCOCC3)c2CO1 (centres undefined) | . | . | -39 | . | ? | .
CCCN(C(=O)CSc1nc2cc(S(=O)(=O)N(CC)CC)ccc2o1)C1CCS(=O)(=O)C1 (centres undefined) | -10% | ? | -21 | 5.2µM* | ? | 5%
COc1cc(CNCc2ccccn2)ccc1OCc1c(Cl)cccc1Cl | 9% | ? | -15 | ? | 11µM* | -1%
O=C1C(Cl)=C(Nc2cccc(O)c2)C(=O)N1Cc1ccccc1 | -1% | -24% | -23 | 4.7µM* | -1% | -2%
CC[C@]1(C(=O)OC)[C@H]2C(=O)N(C)C(=O)[C@H]2[C@H]2CN(C)C(=NC3CCCCC3)N21 | . | . | 18 | . | -3%[8.37 µM] | 1%
CN1CCCC(CC2Oc3ccccc3Sc3ccccc32)C1 (centres undefined) | -7% | 13µM* | ? | ? | 11µM* | -11%
COc1ccc(C2=NOC(Cn3nc(-c4ccccc4)cc3C(=O)NCc3ccccc3OC)C2)cc1 (centres undefined) | . | . | 21 | . | ? | 3%
NC(=S)Nc1cccc2cnccc12 | 9% | 10% | -6 | 9% | -6% | -1%
CC(CCc1ccccc1)NC(=O)c1ccc(Br)cc1 (centres undefined) | 2% | 61% | 22 | ? | -19% | 4%
O=C(Nc1ccc(OC(F)F)cc1)c1cc(S(=O)(=O)N2CCCCC2)ccc1N1CCOCC1 | -6% | ? | -15 | 4.7µM* | -10% | 6%
Cc1ccc(C)c2nc3sc(C(=O)O)cc3cc12 | 1% | 41% | -10 | 47% | 7% | -1%
O=C(CSc1nnc(CNc2ccc(F)cc2)o1)N1c2ccccc2Sc2ccccc21 | 3% | ? | -37 | ? | 10µM* | -11%
COc1ccccc1NC(=O)CCNS(=O)(=O)c1ccc2c(c1)CCCC(=O)N2 | 3% | . | 3 | . | . | .
CN[C@H](C)C(=O)NC[C@H]1O[C@@H](n2cnc3c(N)ncnc32)[C@H](O)[C@@H]1O | . | . | . | . | 23% | 22%
COc1ccc(OC)c(Nc2nc(NCc3ccco3)nc(N)c2[N+](=O)[O-])c1 | -10% | ? | ? | ? | -35% | 2%
CCOc1ncccc1C(=O)NCC(c1ccco1)N1CCCCC1 (centres undefined) | . | . | -18 | . | 5% | -7%

Assay outcomes (PubChem BioAssay)
